Source: PubChem BioAssay
tim10-1 inh – growth inhibitors of tim10-1 mutant yeast, primary screen, luminescence, uHTS | S. cerevisiae tim10-1 ts strain growth, BacTiter-Glo, 24 h | inhibition, % at 20 µM | 330,000 compounds, 2.2% hits | AID 463190, 2010;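 active = inhibition of at least 40%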;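 note: mutant grown at 25 °C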
tim23-1 inh – growth inhibitors of tim23-1 mutant yeast, primary screen, luminescence, uHTS; S. cerevisiae tim23-1 growth, BacTiter-Glo luminescence, 24 h; inhibition, % at 20 µM; 330,000 compounds, 1.3% hits; AID 463212, 2010;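 active = growth inhibition of the mutant yeast at or above 50%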;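 note: temperature-sensitive mutant grown at 25 °C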
NALP3 yeast inh – NALP3 inflammasome inhibitors in reconstituted yeast, primary screen, luminescence, uHTS | 330,000 compounds, 0.39% hits | AID 2825, 2010 | Yeast reconstituted NLRP3/ASC/caspase-1, beta-gal luminescence, 24 h | inhibition, % at 10 µM;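 active = inhibition of 50% or more; inactive = inhibition below 50%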
TIM10 inh – growth inhibitors of isogenic TIM10 control yeast, primary screen, counter-screen for tim10-1 yeast inhibitor project, luminescence, uHTS; inhibition, % at 10 µM; 330,000 compounds, 1.4% hits; S. cerevisiae TIM10 strain growth, BacTiter-Glo luminescence, 24 h;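 active = inhibition of 40% or more at the single tested concentration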;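 note: wild-type TIM10 isogenic control strain grown at permissive 25 °C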
PfHsp90 set2 – growth inhibition of PfHsp90-expressing yeast, primary screen, antimalarial PfHsp90 inhibitor project, S. cerevisiae, BacTiter-Glo luminescence, single point, set 2; 310,000 compounds, 0.32% hits; BacTiter-Glo ATP, 48 h; yeast lacking PDR1 and PDR3 efflux regulators; inhibition, % at 9.4 µM;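 active = every replicate shows inhibition above about 80%, whatever the replicate mean, limit read from the data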
tim10 confirm – growth inhibitors of wild-type TIM10 yeast, confirmation, counter-screen for tim10-1 synthetic lethality project, single concentration, luminescence, S. cerevisiae; AID 463215, 2010; shares compounds with TIM10 inh; inhibition, % at 10 µM; S. cerevisiae tim10 strain growth, BacTiter-Glo luminescence, 24 h; 4,600 compounds, 63% hits;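 active = inhibition of yeast growth at or above a set limit in either of two replicates at 10 µM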; note: this counterscreen used the strain with wild-type TIM10
Numbers stand for hits; . = inactive; / = no result given. Shown are actives, neighbours in structure and some others; about 3.7% of the full set was active somewhere.

SMILES	tim10-1 inh	tim23-1 inh	NALP3 yeast inh	TIM10 inh	PfHsp90 set2	tim10 confirm
CC1CN(S(=O)(=O)c2cc(C(=O)N(C)Cc3cccs3)ccc2Cl)CC(C)O1 (stereo not drawn)	.	.	.	.	.	/
Cc1ccc(-c2cc3cccc[n+]3cc2-c2ccc(C)cc2)cc1	.	.	.	51	.	53
O=C(COC(=O)CN1C(=O)C(=O)c2ccccc21)OCN1C(=O)c2ccccc2C1=O	.	.	.	48	.	.
O=C(NC(=S)Nc1ccccc1Br)C1CC1	.	.	.	.	.	/
Cc1cc(NC(=S)NC(=O)C2CC2)ccc1Br	.	.	.	41.1	/	41.8
CCC(C(=O)NCCc1ccccc1OC)n1nc(C)c2c(C)n(-c3ccccc3)nc2c1=O (stereo not drawn)	.	.	.	.	.	/
COc1ccc(C(=O)Oc2ccc(F)cc2C(=O)/C=C/c2ccc(OC)c(OC)c2)cc1	.	.	.	.	.	/
Clc1ccc(-c2n[nH]c3c2CCCC3)cc1	.	.	.	40.9	.	34.0
COc1cnc(-c2ccccn2)nc1Sc1c(Cl)cccc1Cl	.	.	.	50	/	38
Cn1nccc1C(=O)N1CCOCC1	.	.	.	.	.	/
Nc1cc(S(=O)(=O)N2CCCCC2)ccc1Oc1ccc(Cl)cc1	.	.	.	.	.	/
CC(Oc1cccc(Cl)c1)C(=O)N1CCCN(C)CC1 (stereo not drawn)	.	.	.	.	.	/
CCc1nnc(NC(=O)C(C)Sc2ccccc2)s1 (stereo not drawn)	.	.	.	.	.	/
N#CC1=C(N)SC(N)=C(C#N)C1Cc1ccccc1	.	.	.	.	.	/
Fc1ccc(NC(=S)NN=C2CCCCCC2)cc1	.	.	.	45	.	.
Cc1cccc(/C(N)=N/OC(=O)c2cccnc2)c1	.	.	.	.	.	/
O=C(O)c1ccc(/C=C2\SC(=S)N(NC(=O)c3ccccc3)C2=O)cc1	.	.	.	.	.	/
CCn1c(C(=O)O)c(S(=O)(=O)c2ccc(Cl)cc2)c2ccccc21	.	.	.	.	.	/
CCC(=O)N1c2ccccc2[C@@H](N(C(C)=O)c2ccccc2)C[C@H]1C	.	.	.	.	.	/
Cc1ccc(-n2c(C)cc(/C([O-])=C(/C(=S)Nc3ccc(F)c(Cl)c3)[n+]3ccccc3)c2C)cc1	.	.	.	41	/	.
CCN1CCN(S(=O)(=O)c2ccc(Cl)c(C(=O)N(C)Cc3ccc(Cl)cc3Cl)c2)CC1	.	.	.	.	.	/
Cc1ccccc1CSCCNC(=O)c1ccccc1	.	.	.	.	.	/
CCn1c(O)c(N=Nc2ccc3ccccc3n2)c2ccccc21	.	.	.	.	.	/
O=C(COc1ccccc1)N=C1SC2CS(=O)(=O)CC2N1c1ccccc1 (stereo not drawn)	.	.	.	96.9	.	.
CCOc1ccc(N=c2scc(-c3ccccc3)n2CCO)cc1	.	.	.	.	.	/
SMILES	tim10-1 inh	tim23-1 inh	NALP3 yeast inh	TIM10 inh	PfHsp90 set2	tim10 confirm
COC(=O)c1cccc(NC(=O)NC23CC4CC(CC(C4)C2)C3)c1	.	.	.	48.3	.	38.4
Cn1c(SC(C(=O)Nc2ccc(F)cc2)c2ccccc2)nc2ccccc21 (stereo not drawn)	.	.	.	46	.	43
COc1cccc(NC(=O)NCCCSC2CCCCC2)c1	.	.	.	.	.	/
NS(=O)(=O)c1cccc(NC(=O)CCSc2ccccc2Cl)c1	.	.	.	.	.	/
O=C(O)C(c1ccccc1)C(O)C1CCCC1 (stereo not drawn)	/	/	/	/	.	/
COc1ccc(-c2cn3cc(C)ccc3n2)cc1F	.	.	.	61	.	57
N#C/C(=C\c1ccc(N2CCOCC2)c([N+](=O)[O-])c1)c1nc2ccccc2[nH]1	.	.	.	.	.	/
Cc1cc(C)cc(N2CCCn3c2nc2c3c(=O)[nH]c(=O)n2C)c1	.	.	.	.	.	/
COc1ccccc1-c1cc(C(F)(F)F)nc(S(=O)(=O)CCCC(=O)NC(C)C)n1	.	.	.	42.4	.	.
Cc1ccc(/C=C/C(=O)N2CCN(S(=O)(=O)c3c(C)c(C)cc(C)c3C)CC2)o1	.	.	.	40.9	.	.
C=CCc1c(C)nc(-c2ccccc2)nc1N/N=C(\C)c1ccc(N)cc1	.	.	.	.	.	/
Cc1ccsc1/C=N/NC(=S)NCc1ccccc1	.	.	.	54	.	44
N#CC1=C(N)SC(N)=C(C#N)C1CCc1ccccc1	.	.	.	70	.	.
Cc1cccc(NC(=S)N=Nc2c(O)[nH]c3ccccc23)c1	.	.	.	41	.	37
Brc1ccc(-c2csc(NNC3=NCCCCC3)n2)cc1	.	.	.	.	.	/
COc1ccccc1-c1c(C)nn2c(N3CCC(C)CC3)cc(C)nc12	.	.	.	40	.	47
CC1CCC(NC(=O)CN2C(=O)NC(C)(C)C2=O)CC1 (stereo not drawn)	.	.	.	.	/	/
CCN(C(=O)Cn1c(=O)n2nc(CCn3nc(C)cc3C)nc2c2ccccc21)c1cccc(C)c1	.	.	.	48	.	45
Cc1cc(Br)c(OCc2ccc(C(=O)N/N=C3\CC4CC=CC34)cc2)c(Br)c1 (stereo not drawn)	.	.	.	42.4	.	43.8
CN(C)CCCNS(=O)(=O)c1cc(Cl)ccc1Cl	.	.	.	.	/	/
CC(NC(=S)Nc1ccc(OC(F)F)c(Cl)c1)C(C)(C)C (stereo not drawn)	.	.	.	51	.	38
Clc1ccc(-c2cn3c(n2)-c2ccccc2C3)cc1Cl	.	.	.	.	.	/
CC(C)c1ccc(S(=O)(=O)N2CCN(C(=O)C3=COCCO3)CC2)cc1	.	.	.	97	.	.
Cc1ccc(C(=O)NNC(=O)c2ccncc2)cc1[N+](=O)[O-]	.	.	.	.	.	/
COc1ccccc1OCC(=O)Nc1ccc(S(=O)(=O)Nc2onc(C)c2C)cc1	.	.	.	.	.	/
CCOc1ccc(-n2cnc3scc(-c4ccc(OC)c(OC)c4)c3c2=O)cc1	.	.	.	41	/	.
COc1ccc(N=Nc2nc(-c3ccccc3)c(-c3ccccc3)[nH]2)cc1	.	.	.	41.4	.	.
CCOc1ccc(N(C(=O)c2cnccn2)C(C(=O)NC2CCCCC2)c2ccc(O)cc2)cc1 (stereo not drawn)	.	.	.	83.7	.	.
